# A selection: hits, their analogues and other compounds. The true share with any hit is near 3.5%.
# Pf apPOL block = Pf-apPOL DNA polymerase inhibition; inhibition, % at 10 µM; 0.25% of 210,000 active; Recombinant Pf-apPOL, molecular beacon fluorescence, 1.5 h
# mHTT CaM bind = mHTT-calmodulin interaction abrogation; P42858; AlphaScreen His-mHTT/GST-CaM binding, luminescence; inhibition, % at 15 µM; 3.6% of 190,000 active; AID 1671202;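 further: 0% = both proteins with DMSO and 100% = one protein alone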
# The depositor's hits bear a star; x = no result given; + = active, no number. No stated cut-off is given here; in the data, active means inhibition above about 50%; inactive means the rest.
SMILES,Pf apPOL block,mHTT CaM bind
CCOc1ccccc1CNC(=O)c1ccc2[nH]c3c(c2c1)CN(C(C)=O)CC3,-1.8,74.3*
CCOC(=O)C1=C(C)NC2=C(C(=O)c3ccccc32)C1c1cccc(Cl)c1 (stereo unspecified),-4.8,20.3
COc1ccc(C=C2Oc3cc(C)cc(O)c3C2=O)cc1,4.2,37.5
CC(C)(CO)N=C1NS(=O)(=O)c2ccccc21,-1.7,-1.6
N#Cc1c(N)nc(SCC(=O)Nc2cccc([N+](=O)[O-])c2)c(C#N)c1-c1ccc(F)cc1,-6.4,28.0
N#CC1=C(N)OC2=C(C(=O)CCC2)C1c1ccc(Cl)s1 (stereo unspecified),x,-0.2
O=C(CC1Nc2cccc3cccc(c23)NC1=O)Nc1cccc(C(F)(F)F)c1 (stereo unspecified),0.6,50.7*
O=[N+]([O-])c1ccc(CN2CCN(c3ccccc3F)CC2)s1,-0.2,12.0
CC(C)(C)N=C1Nc2ccccc2NC12CCCN(C(=O)Cc1ccccc1)C2 (stereo unspecified),0.7,76.8*
COc1ccc(C(=O)Nc2ccccc2C(=O)NC(Cc2ccccc2)C(=O)NC(C)C)cc1 (stereo unspecified),0.0,1.4
Cc1ccccc1C(=O)N1CCCC(c2ccnc(-c3ccc(F)cc3)n2)C1 (stereo unspecified),0.3,73.4*
Cc1ccc(-c2ncc(C(=O)Nc3ccccc3Cl)c(-c3ccncc3)n2)cc1,55.7*,11.1
CC(C)C1C(=O)N(Cc2cn(CC3CCCCC3)nn2)CCS(=O)(=O)N1Cc1ccc(-c2ccc(F)nc2)cc1 (stereo unspecified),-0.3,24.8
CCN(CC)CCNC(=O)C1CCN(c2ncccc2-c2nc(-c3ccccc3)no2)CC1,-6.7,-10.5
Cc1nc2ccc(N(C)C)cc2s1,-6.6,13.1
CCCC(=O)N1CCCC(c2ccnc(Nc3ccc(F)cc3)n2)C1 (stereo unspecified),-4.5,2.1
O=C1c2ccccc2C(=O)c2c1oc1c3c(ccc21)OCN(Cc1ccccn1)C3,-6.5,100.0*
COC(=O)c1ccc(Cl)cc1NC(=O)c1cccnc1Oc1ccccc1,-6.3,x
CCN1C(=O)COc2ccc(-c3noc(-c4ccccc4C)n3)cc21,-0.9,-5.0
CC1=NOC(=O)/C1=C/c1ccc(OCc2ccccc2F)c(Cl)c1,-8.6,2.0
CN(CCCNC(=O)C1(n2cccc2)CCCCC1)Cc1ccccc1,-15.6,27.2
CCC1COCCS(=O)(=O)N1Cc1ccccc1F (stereo unspecified),-4.0,-4.2
COc1ccc(C(O)c2nccn2C)cc1 (stereo unspecified),51.7*,-4.7
CCOc1ccc(NC(=O)c2cnccn2)cc1,-1.7,0.2
CCN(CC)c1ccc(/C=C(\C#N)c2[nH]nc(N)c2C#N)c(OC)c1,0.0,60.4*
SMILES,Pf apPOL block,mHTT CaM bind
Cc1ccc(C2CC(C(F)(F)F)n3nc(C(=O)Nc4cccc(O)c4)cc3N2)cc1 (stereo unspecified),-0.4,22.0
CC(=O)NC1=NN(C(C)=O)C(c2ccc(OCc3ccccc3)cc2)S1 (stereo unspecified),-2.6,68.0*
Cc1cc(O)c(CN2CCN(CCO)CC2)c2c1C(=O)C(=Cc1ccco1)O2,-1.5,10.8
CN1Cc2sccc2C(c2ccc(O)c(O)c2)C1 (stereo unspecified),2.0,x
COc1ccc(OC)c(NC(=O)c2ccc(Cl)cc2)c1,-3.4,-5.5
Cc1cc(NC(=O)c2ccccc2)cc(NC(=O)c2ccccc2)c1C,51.8*,-2.3
N#Cc1sccc1CS(=O)(=O)c1ccc(Cl)cc1,-2.0,x
O=C1CSC(c2cn(-c3ccccc3)nc2-c2ccccc2)N1Cc1ccco1 (stereo unspecified),-3.1,59.0*
CCn1ccc2sc(C)c(C(=O)N3CCC(Cc4ccccc4)CC3)c2c1=O,-1.7,80.0*
CN1CCN(CC(O)COc2ccc(C34CC5CC(CC(C5)C3)C4)cc2)CC1 (stereo unspecified),5.7,95.5*
CCC(=O)N1CCN(c2cccc(F)c2)C(=O)C1C (stereo unspecified),2.9,-2.2
O=C(Cc1cccs1)Nc1cnc(-c2ccccc2)nc1,33.6,51.2*
COc1ccc(OC)c(NC(=O)N2CCc3nc[nH]c3C2)c1,-0.5,19.4
COc1ccc2c(c1)N1CCN(c3ccccc3OC)CC1C(C(=O)NC1CC1)C2 (stereo unspecified),-2.3,58.7*
Cn1c(=O)c(C(N)=NOC(=O)c2ccccc2Cl)cn(-c2ccccc2)c1=O,-7.8,x
COc1ccc(Cl)cc1C(=O)Oc1cc(C)[nH]c(=O)c1[N+](=O)[O-],-3.5,-4.6
COc1cccc(CC(=O)N2CCC(c3noc(-c4cccc(OC)c4)n3)CC2)c1,4.7,-0.8
CCC1CN(C(=O)NCc2ccc(F)cc2)c2ccccc2O1 (stereo unspecified),-2.1,-17.8
